The source made the active and inactive calls. Rule for the calls: active = hit-call score of the fitted dose curve at least 0.9, where 1 is the maximum; inactive = score below 0.9.

Experimental findings from PubChem BioAssay (EPA / NIEHS) are described below.

Common to all, as to settings: primary human HUVEC with PBMC; actives raise or lower the signal
Test [1] is described as follows: BSK_LPS_PGE2: BioMAP Diversity Plus: LPS Assay for Prostaglandin E2 (PGE2) Biomarker Activity (AID 2283082).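 For AC50: secreted prostaglandin E2 measured by ELISA in LPS-stimulated co-culture.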 In short, it runs like this:
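ELISA read-out of PGE2 from human umbilical vein endothelial cells co-cultured with peripheral blood mononuclear cells under LPS, 24 h post-dose. Gain or loss of signal scored relative to DMSO baseline.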

Read-out in test [2]: Macrophage colony-stimulating factor (MCSF), CSF1 (gene 1435)
Kind of test: BSK_LPS_MCSF: BioMAP Diversity Plus: LPS Assay for Macrophage colony-stimulating factor (MCSF) Biomarker Activity (AID 2283083). In short, it runs like this:
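HUVEC + PBMC co-culture (human primary), 24 h post-dose; M-CSF by ELISA; gain/loss of signal fitted bidirectionally vs DMSO baseline.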

Read-out in test [3]: Tissue Factor, F3 (gene 2152)
Kind of test: BSK_LPS_TissueFactor: BioMAP Diversity Plus: LPS Assay for Tissue Factor Biomarker Activity (AID 2283084). In short, it runs like this:
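HUVEC/PBMC co-culture, LPS-activated; CD142 ELISA read 24 h post-dose; bidirectional curve fit vs DMSO negative control.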

Read-out in test [4]: Tumor necrosis factor (Homo sapiens) (UniProt P01375)
Kind of test: BSK_LPS_TNFa: BioMAP Diversity Plus: LPS Assay for Tumour Necrosis Factor alpha (TNFa) Biomarker Activity (AID 2283085).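 For AC50: TNFa protein level quantified by ELISA in the co-culture.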 An outline of the steps:
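HUVEC/PBMC co-culture, LPS-stimulated; 24 h post-dose; TNFa by ELISA; gain or loss of signal fitted bidirectionally vs DMSO baseline.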

Read-out in test [5]: Vascular cell adhesion molecule 1 (VCAM1), VCAM1 (gene 7412)
Kind of test: BSK_LPS_VCAM1: BioMAP Diversity Plus: LPS Assay for Vascular cell adhesion molecule 1 (VCAM1) Biomarker Activity (AID 2283086). In short, it runs like this:
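ELISA read-out of VCAM-1 at 24 h post-dosing in an LPS-driven HUVEC/PBMC primary human co-culture; gain or loss of signal fitted bidirectionally against DMSO baseline. Cytotoxicity tracked in parallel cultures by SRB total-protein staining.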

Read-out in the next test: CD38, CD38 (gene 952)
Kind of test: BSK_SAg_CD38: BioMAP Diversity Plus: SAg Assay for CD38 Biomarker Activity (AID 2283087). In short, it runs like this:
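Measures CD38 on a human endothelial/PBMC co-culture driven by SEB and TSST-1, 24 h after compound exposure, using ELISA with fluorescence detection; DMSO defines baseline for bidirectional curve fitting.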

Read-out in another test: CD40, CD40 (gene 958)
Kind of test: BSK_SAg_CD40: BioMAP Diversity Plus: SAg Assay for CD40 Biomarker Activity (AID 2283088). In short, it runs like this: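 HUVEC/PBMC co-culture, 24 h post-dose; CD40 by ELISA, fluorescence intensity; bidirectional fit vs DMSO negative control.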

Read-out in a further test: CD69, CD69 (gene 969)
Kind of test: BSK_SAg_CD69: BioMAP Diversity Plus: SAg Assay for CD69 Biomarker Activity (AID 2283089).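 For AC50: cell surface CD69 protein quantified by ELISA with fluorescence detection.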 In short, it runs like this:
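Values derive from bidirectional fitting relative to DMSO vehicle. Cells: umbilical vein endothelium plus peripheral blood mononuclear cells, treated 24 h before fluorescent ELISA for CD69.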

Read-out in test [6]: Monocyte Chemoattractant Protein-1 (MCP1), CCL2 (gene 6347)
Kind of test: BSK_SAg_MCP1: BioMAP Diversity Plus: SAg Assay for Monocyte Chemoattractant Protein-1 (MCP1) Biomarker Activity (AID 2283090). In short, it runs like this:
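Values derive from bidirectional fitting of ELISA-measured MCP1 against DMSO controls. Readings were taken 24 h after dosing human vascular endothelial cells co-cultured with peripheral blood mononuclear cells under superantigen stimulation.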

Read-out in test [7]: E-selectin (Homo sapiens) (UniProt P16581)
Kind of test: BSK_SAg_Eselectin: BioMAP Diversity Plus: SAg Assay for Eselectin Biomarker Activity (AID 2283091). An outline of the steps: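 E-selectin ELISA readout at 24 h post-dosing in human umbilical vein endothelial cell/PBMC co-culture; gain or loss of signal fitted relative to DMSO baseline.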

Chain of Tumor necrosis factor (Homo sapiens) (P01375 whole entry, looked up): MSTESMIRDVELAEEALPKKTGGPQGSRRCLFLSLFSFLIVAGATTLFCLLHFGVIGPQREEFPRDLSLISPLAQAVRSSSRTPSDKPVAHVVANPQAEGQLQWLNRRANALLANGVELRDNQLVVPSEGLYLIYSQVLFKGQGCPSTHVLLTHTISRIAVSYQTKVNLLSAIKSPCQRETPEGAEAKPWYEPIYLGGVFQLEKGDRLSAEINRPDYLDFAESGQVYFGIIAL
Chain of E-selectin (Homo sapiens) (P16581 whole entry, looked up): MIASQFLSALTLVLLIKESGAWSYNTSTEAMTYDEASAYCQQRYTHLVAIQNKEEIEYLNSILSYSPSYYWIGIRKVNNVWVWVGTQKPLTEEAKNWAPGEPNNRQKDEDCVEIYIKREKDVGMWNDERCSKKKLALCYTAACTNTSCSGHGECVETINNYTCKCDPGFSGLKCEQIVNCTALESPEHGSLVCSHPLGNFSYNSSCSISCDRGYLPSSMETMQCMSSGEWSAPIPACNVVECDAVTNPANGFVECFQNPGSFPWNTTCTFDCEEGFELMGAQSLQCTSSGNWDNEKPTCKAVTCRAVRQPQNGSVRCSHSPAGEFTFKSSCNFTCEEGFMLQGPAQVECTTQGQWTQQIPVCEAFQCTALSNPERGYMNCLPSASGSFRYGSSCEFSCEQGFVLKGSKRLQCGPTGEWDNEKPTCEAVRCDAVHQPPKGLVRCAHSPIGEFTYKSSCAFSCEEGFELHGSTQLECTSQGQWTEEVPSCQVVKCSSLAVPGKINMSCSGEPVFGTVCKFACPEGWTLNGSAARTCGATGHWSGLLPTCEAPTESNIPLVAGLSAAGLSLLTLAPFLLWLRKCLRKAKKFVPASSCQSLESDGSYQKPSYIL

With `CC(=O)OC[C@H]1O[C@@](COC(C)=O)(O[C@H]2O[C@H](COC(C)=O)[C@@H](OC(C)=O)[C@H](OC(C)=O)[C@H]2OC(C)=O)[C@@H](OC(C)=O)[C@@H]1OC(C)=O`, the outcome in [1] was “inactive”; in [2] it was “inactive”; in test [3], “inactive”; in [4] it was “inactive”; in [5] it was “inactive”; in the test with CD38, CD38 (gene 952) it was “inactive”. In addition, the outcome with CD40, CD40 (gene 958) is “inactive”; with CD69, CD69 (gene 969), “inactive”; in test [6], “inactive”; in test [7], “inactive”.
As for `CCN(C(=O)c1cc(C)cc(OC[C@H](C)Nc2ccncc2)c1)C(C)C`, the outcome in test [1] is “inactive”; in test [2] it was “inactive”; in test [3], “inactive”; in [4] it was “inactive”; in [5] it was “inactive”; in the test with CD38, CD38 (gene 952), “inactive”. Moreover, the outcome with CD40, CD40 (gene 958) was “inactive”; in the test with CD69, CD69 (gene 969), “inactive”; in [6] it was “inactive”; in test [7], “inactive”.
`C[C@](N)(Cc1ccc(O)c(O)c1)C(=O)O`: the outcome in [1] was “inactive”; in [2], “inactive”; in [3], “inactive”; in test [4] it was “inactive”; in test [5], “inactive”; with CD38, CD38 (gene 952) it was “inactive”. Moreover, the outcome in the test with CD40, CD40 (gene 958) is “inactive”; in the test with CD69, CD69 (gene 969), “inactive”; in [6] it was “inactive”; in test [7], “inactive”.
`O=C(CCCCCCCCc1cccnc1)N1CCC(C=C(c2ccccc2)c2ccccc2)CC1`: the outcome in test [1] was inactive. For the same molecule, the AC50 (in general, the concentration at which the activity in the assay is half-maximal) in test [2] is 11.4 µM (active); in test [3], 14.6 µM (active); in test [5] it was 15 µM (active); with CD38, CD38 (gene 952), 8.97 µM (active); with CD40, CD40 (gene 958) it was 8.35 µM (active); with CD69, CD69 (gene 969) it was 8.49 µM (active). In addition, the AC50 in test [6] is 7.42 µM (active); in test [7], 7.71 µM (active).
Take `O=P(OC(CCl)CCl)(OC(CCl)CCl)OC(CCl)CCl`: the outcome was “inactive” in [1]; “inactive” in test [2]; “inactive” in test [3]; “inactive” in test [4]; “inactive” in test [5]; “inactive” with CD69, CD69 (gene 969). Besides, the AC50 is 30 µM (active) in the test with CD38, CD38 (gene 952); 20 µM (active) with CD40, CD40 (gene 958); 23.4 µM (active) in test [6]; 20 µM (active) in [7].
For the molecule `CC[C@H]1CC[C@H](NCc2cc3c(cc2OC)[C@H]2C[C@H]2C(=O)N3C)[C@H](c2ccccc2)N1`, the outcome in [1] was “inactive”; in [2] it was “inactive”; in test [3], “inactive”; in test [4] it was “inactive”; in [5], “inactive”; in the test with CD38, CD38 (gene 952) it was “inactive”. Besides, the outcome with CD40, CD40 (gene 958) is “inactive”; in the test with CD69, CD69 (gene 969), “inactive”; in test [6], “inactive”; in test [7], “inactive”.
Take `Cc1ccc(O)cc1`: in test [1], the AC50 is 4.37 µM (active). The outcome in test [2] was “inactive”; in [3] it was “inactive”; in test [4] it was “inactive”; in [5], “inactive”; with CD38, CD38 (gene 952), “inactive”; with CD40, CD40 (gene 958), “inactive”. The outcome in the test with CD69, CD69 (gene 969) is “inactive”; in test [6], “inactive”; in test [7], “inactive”.
Take `CCC(C)(C)C(=O)O[C@H]1C[C@@H](C)C=C2C=C[C@H](C)[C@H](CC[C@@H]3C[C@@H](O)CC(=O)O3)[C@H]21`: the result in [1] and in test [3] was inactive. For the same molecule, the concentration at half-maximal activity (AC50) was 35 µM (active) in test [2]; 0.363 µM (active) in test [4]; 25.4 µM (active) in test [5]; 24.9 µM (active) with CD38, CD38 (gene 952); 3.99 µM (active) with CD40, CD40 (gene 958); 20 µM (active) in test [6]. The AC50 in test [7] was 0.149 µM (active).
Consider `CCCCCCCCCCCCCCCO`, for which the result in test [1] and in test [3] was inactive. For the same molecule, the AC50 is 31 µM (active) in [2]; 3.97 µM (active) in test [4]; 32.4 µM (active) in [5]; 32.6 µM (active) in the test with CD38, CD38 (gene 952); 37.3 µM (active) with CD40, CD40 (gene 958); 31.7 µM (active) in the test with CD69, CD69 (gene 969). For the same molecule, the AC50 in test [6] was 33.3 µM (active); in [7], 33.5 µM (active).
Consider `Cn1c(=O)cc(Oc2ccc(F)cc2F)c2cnc(NCC(C)(C)O)nc21`, for which the AC50 in test [1] was 1.76 µM (active); in [3], 0.58 µM (active); in test [4] it was 5.06 µM (active). The outcome in [2] is “inactive”; in [5] it was “inactive”; in the test with CD38, CD38 (gene 952), “inactive”; with CD40, CD40 (gene 958) it was “inactive”; with CD69, CD69 (gene 969), “inactive”; in test [6], “inactive”. Moreover, in test [7], the result was inactive.
